Source: PubChem BioAssay (NCI)
The panel holds about 79,000 compounds, 15% with a hit somewhere; the sample as a whole holds those more often. Rule as the data show it: active = growth inhibition above about 70%; inactive = the rest.

How the values were obtained:
[1] = NCI Yeast Anticancer Drug Screen. Data for the rad50 strain (AID 155);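 also: 0% = growth of vehicle-only cultures of the same strain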; conditions: S. cerevisiae rad50 strain growth inhibition; at 50.0 µM; hits give high values
Outline: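 Genetically altered yeast (DNA repair pathway); compound treatment; growth inhibition vs vehicle ctrl.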

[2] = NCI Yeast Anticancer Drug Screen. Data for the mec2-1 strain (AID 157); conditions: S. cerevisiae mec2-1 strain, at 50.0 µM, hits give high values
Outline: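 Cells of the genetically defined mec2-1 yeast strain are incubated with test compound. Inhibition of growth is calculated against vehicle-treated controls.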

[3] = NCI Yeast Anticancer Drug Screen. Data for the sgs1 mgt1 strain (AID 161);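 also: 0% = growth of cultures given vehicle only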; conditions: S. cerevisiae sgs1 mgt1 strain, at 50.0 µM, hits give high values
Outline: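 Mutant yeast exposed to compound; growth scored against vehicle-only wells.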

[4] = NCI Yeast Anticancer Drug Screen. Data for the cln2 rad14 strain (AID 165);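 also: 0% = growth equal to vehicle treated cultures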; conditions: S. cerevisiae cln2 rad14 strain, at 50.0 µM, hits give high values
Outline: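 The screen exposed genetically defined yeast (cln2 rad14) to test compounds and scored growth inhibition relative to vehicle-treated controls.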

[5] = NCI Yeast Anticancer Drug Screen. Data for the bub3 strain (AID 167); conditions: S. cerevisiae bub3 mutant strain, at 50.0 µM, hits give high values
Outline: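 Yeast carrying a defined mutation is treated with each compound, and growth is compared with that of vehicle-exposed cells to give inhibition.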

[6] = NCI Yeast Anticancer Drug Screen. Data for the mlh1 rad18 strain (AID 175); conditions: S. cerevisiae mlh1 rad18 strain growth inhibition; at 50.0 µM; hits give high values
Outline: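 Compound-treated yeast growth, normalised to vehicle controls. Strain bears defined DNA repair mutations.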

Measured: growth inhibition

CN(C)CCCn1c(=O)nc2n(-c3ccccc3)c3ccccc3nc-2c1=O
inactive: [1] 9.3% | [2] 4.5% | [3] -10.4% | [4] 8.75% | [5] 2.35% | [6] -44.5%

CCOc1cc(CC[N+](C)(C)C)c2c(ccc3ccc(OC)c(OC)c32)c1OC
inactive: [1] 18.1% | [2] -10.8% | [3] -5.4% | [4] 13.5% | [5] -15.8% | [6] -14.2%

COc1c2c(c(OC)c(C(C)=O)c1OC(=O)c1ccccc1)CCO2
inactive: [1] 1% | [2] -14.4% | [3] 11.4% | [4] 11.8% | [5] 0.05% | [6] 15.6%

COc1cc(O)c(C(C)c2ccccc2)cc1N=NC(N)=O (stereo unspecified)
inactive: [1] 17.1% | [2] 16.4% | [3] 19.3% | [4] 32.8% | [5] 43.4% | [6] 45.5%

NC1=C(Br)C(=O)c2[nH]c(=O)[nH]c(=O)c2C1=O
inactive: [1] 18.8% | [2] 7.6% | [3] 24.4% | [4] -4% | [5] 7.15% | [6] 20.6%

Cc1ccc(Cc2ccccc2C(=O)O)cc1
inactive: [1] -5.95% | [2] 1.55% | [3] -2.3% | [4] -42.9% | [5] -2.45% | [6] -6.05%

C=CCc1cccc(C2N(Cc3ccc(OC)cc3OC)CCCN2Cc2ccc(OC)cc2OC)c1O
inactive: [1] 26.6% | [2] 7% | [3] -0.75% | [4] 16.6% | [5] -2.05% | [6] 17.8%

CCOC(=O)/C(=C\c1cc(OC)ccc1OC)P(=O)(OCC)OCC
inactive: [1] 39.2% | [2] 25.9% | [3] 18.4% | [4] 21.9% | [5] 7.6% | [6] 16.8%

Cc1ccc(S(=O)(=O)OC2C(C)OCOC3COCOC32)cc1 (stereo unspecified)
inactive: [1] -6.3% | [2] -6.45% | [3] 5.4% | [4] -13.7% | [5] 2.65% | [6] -9.85%

Cn1c(=S)sc2ccc(S(=O)(=O)C(F)F)cc21
inactive: [1] 23.7% | [2] 20.9% | [3] 4.7% | [4] 12.8% | [5] 22.6% | [6] 25.1%

N#CCCN(CCC#N)c1ccc(/C=C2\CC(O)(c3ccccc3)N(c3ccc(Cl)cc3)C2=O)cc1 (stereo unspecified)
inactive: [1] -15.8% | [2] 0.35% | [3] -23.7% | [4] 11.3% | [5] -6.3% | [6] -22.4%

Cc1ccccc1S(=O)(=O)Nn1cnc2ccc(S(=O)(=O)Nc3ccc(Cl)cc3)cc2c1=O
inactive: [1] 40.1% | [2] 0.25% | [3] 40.6% | [4] 6.95% | [5] 23.9% | [6] 30.1%

CC(=O)Nc1cc2cc(N)ccc2oc1=O
inactive: [1] -6.2% | [2] 0.4% | [3] 8.9% | [4] 10.4% | [5] 15.2% | [6] 16.6%

CCOc1nc(N)nc(C)c1N=Nc1ccccc1OC
inactive: [1] 12.7% | [2] 9.05% | [3] 14.4% | [4] 35.9% | [5] 11.5% | [6] 13.5%

COc1cc2c(cc1O)C(C)C(c1ccccc1)O2 (stereo unspecified)
inactive: [1] 3.95% | [2] 4.8% | [3] 9.45% | [4] -21.1% | [5] 7.15% | [6] 13.2%

CCOc1c[n+](C)c(/C=C/c2ccccc2)s1
inactive: [1] 3.15% | [2] -11.6% | [3] -3.25% | [4] -9.3% | [5] -0.45% | [6] -20.9%

CC(C)COC(=O)C(=O)OCC(C)C
inactive: [1] 14.9% | [2] 23.1% | [3] -6.45% | [4] 34% | [5] -5.05% | [6] -14.7%

O=C(Nc1ccc(F)cc1)Nc1ccc(F)cc1
inactive: [1] 3.4% | [2] -10.9% | [3] -3.25% | [4] -43.7% | [5] -32.9% | [6] -16.6%

CSc1ccc(NC(=S)NN(C)C)cc1
inactive: [1] -22.9% | [2] -25.3% | [3] -15.2% | [4] 9.35% | [5] 1.4% | [6] -7.65%

COc1cc2c(cc1OC)C(Cc1ccccc1CCCl)=NCC2
inactive: [1] 15.1% | [2] 8.65% | [3] -31.8% | [4] -1.8% | [5] -24.7% | [6] 2.45%

CC(C)(O)CCc1ccccc1
inactive: [1] -7.75% | [2] -29.3% | [3] -14.2% | [4] 14.8% | [5] -19.3% | [6] 6.6%
